Screens deposited in PubChem BioAssay by National Center for Advancing Translational Sciences (NCATS).
Many of the other results were omitted from the sample, so hits are more common in it than they were.
Menin MLL FP TR – inhibitors of human menin-MLL interaction, mutant MLL peptide; O00255; Menin + Texas Red MLL mutant peptide, fluorescence polarization; Potency, µM (titrated, usually from 61.6 µM), hits mostly inhibitors; hit rate 0.23% among 270,000; active means well fitted inhibition curve with a large enough effect in the polarisation, with a control signal flat, not every such curve was filed as active; inconclusive means small, poorly fitted or top-dose-only effect, or effect the other way, or a change in a side signal; inactive means no such curve, though single readings can be large or run the other way; the % refers to the polarisation
Target sequence (O00255 whole entry, looked up): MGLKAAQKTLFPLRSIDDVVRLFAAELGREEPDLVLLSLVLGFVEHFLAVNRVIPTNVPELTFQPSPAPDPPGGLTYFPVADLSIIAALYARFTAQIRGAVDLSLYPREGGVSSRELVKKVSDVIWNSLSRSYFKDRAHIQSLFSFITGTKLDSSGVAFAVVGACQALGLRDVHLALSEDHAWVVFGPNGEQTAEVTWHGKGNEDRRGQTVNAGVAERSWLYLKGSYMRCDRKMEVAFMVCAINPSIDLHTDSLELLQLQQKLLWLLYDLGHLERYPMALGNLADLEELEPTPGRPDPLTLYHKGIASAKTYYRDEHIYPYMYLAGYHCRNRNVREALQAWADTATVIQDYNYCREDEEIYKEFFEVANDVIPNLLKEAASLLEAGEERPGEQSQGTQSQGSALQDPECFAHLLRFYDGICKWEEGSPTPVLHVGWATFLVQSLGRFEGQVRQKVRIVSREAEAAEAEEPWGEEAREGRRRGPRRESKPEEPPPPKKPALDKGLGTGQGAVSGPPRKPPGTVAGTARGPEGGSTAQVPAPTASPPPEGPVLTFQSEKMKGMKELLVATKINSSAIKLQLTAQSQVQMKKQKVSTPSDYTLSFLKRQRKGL
MBNL1 CUG block – blocks human MBNL1 binding to CUG repeat RNA; AID 2675; hit rate 0.036% among 280,000; Potency, µM (doses to about 57.5 µM), most hits filed as inhibitors; TR-FRET MBNL1-His/biotin-(CUG)12 binding, 665/545 ratio; Q9NR56; active means well fitted inhibition curve with a large enough effect in the signal ratio, with a control signal flat, not every such curve was filed as active; inconclusive means small, poorly fitted or top-dose-only effect, or effect the other way, or a change in a side signal; inactive means no such curve, though single readings can be large or run the other way; the % refers to the signal ratio
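Compounds (final 92 nM to 58 uM) are added to His-tagged MBNL1 and biotin-(CUG)12, then terbium anti-His antibody and streptavidin-XL665 (5 nM final). After 60 min at room temperature, the 665/545 nm ratio is read.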
Menin-MLL FL inh – menin-MLL binding inhibition, fluorescein peptide; FP activity change, % at 61.4 µM; 290,000 tested, under 10 active; AID 1766; Fluorescence polarization, fluorescein-MLL peptide displacement from menin; active means well fitted curve in the direction sought with a large enough effect in the polarisation, not every such curve was filed as active; inconclusive means small, poorly fitted or top-dose-only effect, or effect the other way, or a change in a side signal; inactive means no such curve, though single readings can be large or run the other way; the % refers to the polarisation
MLL CXXC-DNA inh – blocks binding of human MLL CXXC domain to DNA | hit rate 0.037% among 290,000 | Potency, µM (series often up to 115 µM), hits mostly inhibitors | Q03164 | MLL-CXXC / FITC-HOXA9 DNA fluorescence polarization | AID 2662; active means well fitted inhibition curve with a large enough effect in the polarisation, with a control signal flat, not every such curve was filed as active; inconclusive means small, poorly fitted or top-dose-only effect, or effect the other way, or a change in a side signal; inactive means no such curve, though single readings can be large or run the other way; the % refers to the polarisation
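Purified MLL-CXXC (added from a 7 uM solution) was preincubated 5 min at ambient with pinned compounds in 50 mM Tris-HCl pH 7.5, 50 mM NaCl, 1 mM DTT, 0.05% BSA. Fluorescein-labeled HOX-A9 DNA (50 nM solution) followed, 30 min, then polarization read.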
MLL CXXC FP-Fl – disrupts human MLL CXXC domain binding to DNA | MLL CXXC-DNA binding, fluorescein FP | shares compounds with MLL CXXC-DNA inh | hit rate 70% among 200 | AID 624160 | Potency, µM (doses to about 345 µM), actives largely listed as inhibitors; further: nearly all actives have a fitted effect of over 80% in size
MLL CXXC TxRed – inhibitors of human MLL CXXC domain-DNA interaction, Texas Red format; shares compounds with MLL CXXC-DNA inh; MLL CXXC-DNA binding, Texas Red fluorescence polarization; Potency, µM (doses to about 345 µM), hits mostly inhibitors; hit rate 40% among 200; AID 624161; further: nearly all actives have a fitted effect of over 75% in size
MLL CXXC HTRF – disrupts human MLL CXXC domain binding to DNA by HTRF. shares compounds with MLL CXXC-DNA inh. MLL CXXC-DNA binding, HTRF, biochemical. Potency, µM (highest dose often 172 µM), hits mostly inhibitors. hit rate 30% among 210. AID 624162; further: nearly all actives have a fitted effect of over 80% in size
Each line names hits and unclear results; the compound was inactive in the other large screens (follow-up assays come after a bar, where shown); ! = a repeat was not active. Unless noted, the call rests on the fitted dose curve; in most records, active means well fitted inhibition curve with a large enough effect; inconclusive means small, poorly fitted or top-dose-only effect; inactive means no such curve, though single readings can be large or run the other way.

COC(=O)c1c(C)[nH]c(C)c1-c1ccc(C)cc1	MLL CXXC-DNA inh inconclusive | MLL CXXC FP-Fl 18µM | MLL CXXC TxRed inconclusive | MLL CXXC HTRF inactive
CCC(Nc1ncnc2ccc(-c3c(C)noc3C)cc12)c1ccccc1 (stereo not given)	none (no result: MBNL1 CUG block, MLL CXXC-DNA inh)
Cc1ccc(C(=O)Nc2ccc(S(=O)(=O)O)c3cc(S(=O)(=O)O)cc(S(=O)(=O)O)c23)cc1NC(=O)c1cccc(NC(=O)Nc2cccc(C(=O)Nc3cc(C(=O)Nc4ccc(S(=O)(=O)O)c5cc(S(=O)(=O)O)cc(S(=O)(=O)O)c45)ccc3C)c2)c1	MLL CXXC-DNA inh 7.9µM (no result: MBNL1 CUG block) | MLL CXXC FP-Fl 20µM | MLL CXXC TxRed 22µM! | MLL CXXC HTRF 4.9µM
COC(=O)/C=C\c1cc(O)ccc1O	Menin-MLL FL inh inconclusive (no result: MBNL1 CUG block, MLL CXXC-DNA inh)
CC1=NN(c2ccc(Cl)c(C(=O)O)c2)C(=O)/C1=C\c1ccc(-c2ccc(C(=O)O)cc2)o1	Menin MLL FP TR inconclusive, MLL CXXC-DNA inh inconclusive | MLL CXXC FP-Fl 28µM | MLL CXXC TxRed inactive | MLL CXXC HTRF inactive
CC1(C)CC(=O)C(C(C2=C(O)CC(C)(C)CC2=O)c2ccc(O)c([N+](=O)[O-])c2)=C(O)C1	MLL CXXC-DNA inh 28µM | MLL CXXC FP-Fl 18µM | MLL CXXC TxRed 63µM | MLL CXXC HTRF 7.7µM
CC1(C)CC(=O)C(C(C2=C(O)CC(C)(C)CC2=O)c2ccc([N+](=O)[O-])cc2)C(=O)C1 (stereo not given)	MBNL1 CUG block inconclusive
CC1(C)OC(=O)C(=Cc2ccc(-c3ccc(Cl)c(C(=O)O)c3)o2)C(=O)O1	MLL CXXC-DNA inh 28µM | MLL CXXC FP-Fl 16µM | MLL CXXC TxRed 56µM | MLL CXXC HTRF 39µM
O=C(NCCc1c[nH]c2ccccc12)c1ccccc1O	Menin MLL FP TR inconclusive (no result: MBNL1 CUG block, MLL CXXC-DNA inh)
CC[C@H](C)[C@H](NC(=O)[C@H](Cc1ccc(O)cc1)NC(=O)[C@H](CCCNC(=N)N)NC(=O)[C@H](CCCNC(=N)N)NC(=O)[C@H](CC(C)C)NC(=O)[C@H](CCC(N)=O)NC(=O)[C@@H](NC(=O)[C@H](CCC(=O)O)NC(=O)[C@H](Cc1ccc(O)cc1)NC(=O)[C@H](CCC(N)=O)NC(=O)[C@H](C)NC(=O)[C@H](CCCNC(=N)N)NC(=O)[C@H](CCC(N)=O)NC(=O)[C@H](CCC(=O)O)NC(=O)[C@H](Cc1cnc[nH]1)NC(=O)[C@@H](NC(=O)[C@H](C)NC(=O)[C@H](Cc1ccc(O)cc1)NC(=O)[C@H](CC(=O)O)NC(=O)CNC(=O)[C@@H]1CCCN1C(=O)[C@H](Cc1ccc(O)cc1)NC(=O)[C@H](CCSC)NC(=O)[C@@H]1CCCN1C(=O)[C@H](CCC(=O)O)NC(=O)[C@H](CC(C)C)NC(=O)[C@@H]1CCCN1C(=O)[C@H](C)N)[C@@H](C)O)[C@@H](C)O)C(=O)N[C@@H](CC(N)=O)C(=O)N[C@H](C(=O)N[C@@H](CC(C)C)C(=O)N[C@H](C(=O)N[C@@H](CCCNC(=N)N)C(=O)N1CCC[C@H]1C(=O)N[C@@H](CCCNC(=N)N)C(=O)N[C@@H](Cc1ccc(O)cc1)C(N)=O)[C@@H](C)O)[C@@H](C)O	none (no result: MBNL1 CUG block, MLL CXXC-DNA inh)
O=C1NN(c2ccccc2)C(=O)/C1=C/c1ccc(-c2ccc(C(=O)O)cc2)o1	Menin MLL FP TR inconclusive, MLL CXXC-DNA inh 32µM | MLL CXXC FP-Fl 89µM | MLL CXXC TxRed 142µM | MLL CXXC HTRF inconclusive
COc1cc(/C=C(\C#N)C(=O)Nc2ccc(C(=O)O)cc2)ccc1OC(=O)c1cccc(F)c1	Menin-MLL FL inh inconclusive, MLL CXXC-DNA inh inconclusive | MLL CXXC FP-Fl inactive | MLL CXXC TxRed inactive | MLL CXXC HTRF inactive
Cc1nc(N=Nc2cc([N+](=O)[O-])ccc2Cl)c(COP(=O)(O)O)c(C=O)c1O	Menin MLL FP TR inconclusive (no result: MBNL1 CUG block, MLL CXXC-DNA inh)
NS(=O)(=O)c1cccc(NS(=O)(=O)c2ccc(/C=C/C(=O)OCC(=O)c3ccc(Br)cc3)cc2)c1	Menin MLL FP TR 28µM
COc1ccc(-c2cc(=O)c3ccc(O)cc3o2)cc1	Menin MLL FP TR 22µM! (no result: MBNL1 CUG block, MLL CXXC-DNA inh)
COC(C(=O)C(O)C(C)O)C1Cc2cc3cc(OC4CC(OC5CC(O)C(O)C(C)O5)C(O)C(C)O4)c(C)c(O)c3c(O)c2C(=O)C1OC1CC(OC2CC(OC3CC(C)(O)C(O)C(C)O3)C(O)C(C)O2)C(O)C(C)O1 (stereo not given)	Menin-MLL FL inh inconclusive, MLL CXXC-DNA inh inconclusive (no result: MBNL1 CUG block) | MLL CXXC HTRF inactive
Cc1nc(N=Nc2cc(S(=O)(=O)O)c3cc([N+](=O)[O-])cc(S(=O)(=O)O)c3c2)c(COP(=O)(O)O)c(C=O)c1O	Menin MLL FP TR inconclusive, MBNL1 CUG block inconclusive, MLL CXXC-DNA inh 32µM | MLL CXXC FP-Fl 18µM | MLL CXXC TxRed 36µM | MLL CXXC HTRF 15µM
COC(=O)c1ccc(N2NC(=O)/C(=C/c3ccc(-c4ccc(Cl)c(C(=O)O)c4)o3)C2=O)cc1	Menin MLL FP TR inconclusive, MLL CXXC-DNA inh inconclusive
C=CCN1c2ccccc2[C@]23C[C@@H](C(=O)OC)N(C(=O)COCc4ccccc4)C2=NC(C(=O)OC)=C(C(=O)OC)[C@H]13	none (no result: MBNL1 CUG block, MLL CXXC-DNA inh)
COc1ccc(C=C2C(=O)c3ccccc3C2=O)cc1O	Menin MLL FP TR inconclusive, MBNL1 CUG block inconclusive, MLL CXXC-DNA inh inconclusive
COc1ccc(OC)c(N)c1	Menin MLL FP TR 25µM
CCCC[C@H](NC(=O)[C@H](CC(C)C)NC(=O)[C@@H](Cc1c[nH]c2ccccc12)NC(=O)[C@H](Cc1ccccc1)NC(=O)[C@@H](Cc1c[nH]c2ccccc12)NC(=O)[C@H](CC(N)=O)NC(=O)[C@@H](Cc1c(Cl)cccc1Cl)NC(=O)[C@@H]1CCCN1C(=O)[C@H](Cc1ccccn1)NC(=O)[C@@H]1CCCN1C(=O)[C@H](N)CCCCNC(=O)c1cccnc1)C(N)=O	none (no result: MBNL1 CUG block, MLL CXXC-DNA inh)
O=C(O)CCN1C(=O)/C(=C\c2cccc(OCC(=O)Nc3ccc(Cl)cc3)c2)SC1=S	MLL CXXC-DNA inh inconclusive (no result: Menin MLL FP TR) | MLL CXXC FP-Fl inconclusive | MLL CXXC TxRed 142µM | MLL CXXC HTRF inactive
CC(=O)N1CCN(c2ccc(NCc3cccs3)cc2)CC1	Menin MLL FP TR 28µM
Cc1ccc(N2NC(=O)/C(=C/c3ccc(-c4ccc(Cl)c(C(=O)O)c4)o3)C2=O)cc1C	Menin MLL FP TR inconclusive, MLL CXXC-DNA inh inconclusive
Cc1ccc(F)c(C2C3C=CCCC3(C)C(=O)N2Cc2ccccc2)c1 (stereo not given)	none (no result: MBNL1 CUG block, MLL CXXC-DNA inh)
CC(=Nc1ccccc1N)c1c(C)cc(=O)n(O)c1O	Menin MLL FP TR inconclusive (no result: MBNL1 CUG block, MLL CXXC-DNA inh)
N#C/C(=C\c1cccs1)C(=O)c1ccccc1	MLL CXXC-DNA inh inconclusive (no result: Menin MLL FP TR) | MLL CXXC FP-Fl inactive | MLL CXXC TxRed 113µM | MLL CXXC HTRF inactive
